Test results: the supplement of paper PMC10849652
About 7,900 targets were measured; listed, in parts, are those with a hit and a random draw of the rest. About 0.6% of all pairs of compound and target were hits.

Key:
Test in all cases: log2 fold change, soluble protein after heating vs DMSO (PISA); higher = thermal stabilisation; K562 cells, 10 uM, 30 min; active = over 0.2 and 3.5 SD of the protein, either way, in both replicates (recomputed)
crizotinib = compound: C[C@@H](Oc1cc(-c2cnn(C3CCNCC3)c2)cnc1N)c1c(Cl)ccc(F)c1Cl [crizotinib]
How it was run: (§1)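 Thermal stability values are relative to control samples and come from duplicates. They are expressed as log2 fold changes. For measurement, K562 cells (2×10^6 cells/mL) received 10 μM compound for 30 min, and aliquots were heated for 3 min over 48°C-58°C, pooled, and extracted at 4°C in PBS with 0.5% NP-40. Soluble protein, the supernatant after 21,000xg for 90 min, was quantified by TMTpro 16plex LC-MS/MS with equalised channel sums.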

[1] = compound: C[C@H](C1=CC=C(C=C1)C(=O)NC2=C3C=CNC3=NC=C2)N
How it was run: as §1

duvelisib = compound: C[C@H](Nc1ncnc2nc[nH]c12)c1cc2cccc(Cl)c2c(=O)n1-c1ccccc1 [duvelisib]
How it was run: as §1

gandotinib = compound: Cc1cc(Nc2cc(CN3CCOCC3)c3nc(C)c(Cc4ccc(Cl)cc4F)n3n2)n[nH]1 [gandotinib]
How it was run: as §1

[2] = compound: Cc1cc(SCc2sc(-c3ccc(C(F)(F)F)cc3)nc2C)ccc1OCC(=O)O
How it was run: as §1

doramapimod = compound: Cc1ccc(-n2nc(C(C)(C)C)cc2NC(=O)Nc2ccc(OCCN3CCOCC3)c3ccccc23)cc1 [doramapimod]
How it was run: as §1

ispinesib = compound: Cc1ccc(C(=O)N(CCCN)[C@@H](c2nc3cc(Cl)ccc3c(=O)n2Cc2ccccc2)C(C)C)cc1 [ispinesib]
How it was run: as §1

[3] = compound: CS(=O)(=O)c1ccc(-c2cnc(N)c(C(=O)Nc3ccccc3)n2)cc1
How it was run: as §1

tozasertib = compound: Cc1cc(Nc2cc(N3CCN(C)CC3)nc(Sc3ccc(NC(=O)C4CC4)cc3)n2)n[nH]1 [tozasertib]
How it was run: as §1

Measured: log2 fold change

MBLAC1 (UniProt A4D2B0)
Chain of UniProt A4D2B0 (A4D2B0 whole entry, looked up): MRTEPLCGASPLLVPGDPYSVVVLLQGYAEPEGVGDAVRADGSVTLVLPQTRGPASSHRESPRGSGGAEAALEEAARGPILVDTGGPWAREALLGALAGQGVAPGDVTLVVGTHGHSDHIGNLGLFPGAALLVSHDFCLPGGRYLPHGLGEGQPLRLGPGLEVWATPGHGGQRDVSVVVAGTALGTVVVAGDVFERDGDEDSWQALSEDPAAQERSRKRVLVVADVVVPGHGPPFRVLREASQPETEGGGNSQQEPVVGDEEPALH
inactive: crizotinib 0.038 | [1] -0.007 | duvelisib 0.019 | gandotinib -0.056 | [2] -0.017 | doramapimod 0.169 | ispinesib -0.142

MAP4K4 isoform 6 (UniProt O95819)
Chain of UniProt O95819 (O95819 whole entry, looked up): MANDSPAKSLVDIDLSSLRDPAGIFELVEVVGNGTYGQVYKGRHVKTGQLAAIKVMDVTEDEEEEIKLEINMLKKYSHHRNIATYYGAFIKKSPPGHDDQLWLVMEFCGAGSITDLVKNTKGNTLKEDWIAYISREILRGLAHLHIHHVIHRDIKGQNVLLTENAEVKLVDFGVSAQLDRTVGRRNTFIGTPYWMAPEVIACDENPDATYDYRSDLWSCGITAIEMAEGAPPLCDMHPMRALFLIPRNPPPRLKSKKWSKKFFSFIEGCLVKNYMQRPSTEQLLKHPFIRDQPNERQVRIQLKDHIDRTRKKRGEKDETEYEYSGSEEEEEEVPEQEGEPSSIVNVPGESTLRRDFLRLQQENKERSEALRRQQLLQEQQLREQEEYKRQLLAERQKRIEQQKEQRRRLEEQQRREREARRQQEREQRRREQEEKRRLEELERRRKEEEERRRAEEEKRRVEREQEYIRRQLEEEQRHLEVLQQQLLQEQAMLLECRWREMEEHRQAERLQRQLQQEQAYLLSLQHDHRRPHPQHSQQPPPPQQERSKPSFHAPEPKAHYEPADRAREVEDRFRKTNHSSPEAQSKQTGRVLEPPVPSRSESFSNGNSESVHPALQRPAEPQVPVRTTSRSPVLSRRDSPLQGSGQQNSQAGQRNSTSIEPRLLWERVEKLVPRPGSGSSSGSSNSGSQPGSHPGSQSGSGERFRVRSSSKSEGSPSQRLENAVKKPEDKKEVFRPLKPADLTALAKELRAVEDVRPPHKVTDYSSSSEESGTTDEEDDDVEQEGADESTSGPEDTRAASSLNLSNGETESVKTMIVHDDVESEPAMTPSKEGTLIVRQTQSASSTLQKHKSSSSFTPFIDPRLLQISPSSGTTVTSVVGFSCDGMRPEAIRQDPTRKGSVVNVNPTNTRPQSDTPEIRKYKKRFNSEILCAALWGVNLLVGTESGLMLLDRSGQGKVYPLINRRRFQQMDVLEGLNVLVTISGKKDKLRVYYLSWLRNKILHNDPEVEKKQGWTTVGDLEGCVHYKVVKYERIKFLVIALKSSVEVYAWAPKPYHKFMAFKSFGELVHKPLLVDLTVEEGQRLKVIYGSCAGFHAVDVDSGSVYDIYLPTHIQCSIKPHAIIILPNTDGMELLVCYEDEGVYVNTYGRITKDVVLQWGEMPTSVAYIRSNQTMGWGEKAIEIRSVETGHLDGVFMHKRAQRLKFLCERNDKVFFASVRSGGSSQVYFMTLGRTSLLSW
inactive: [3] -0.019 | [1] -0.305 | duvelisib -0.152 | tozasertib -0.132 | [2] -0.025

MED29 (UniProt Q9NX70)
Chain of UniProt Q9NX70 (Q9NX70 whole entry, looked up): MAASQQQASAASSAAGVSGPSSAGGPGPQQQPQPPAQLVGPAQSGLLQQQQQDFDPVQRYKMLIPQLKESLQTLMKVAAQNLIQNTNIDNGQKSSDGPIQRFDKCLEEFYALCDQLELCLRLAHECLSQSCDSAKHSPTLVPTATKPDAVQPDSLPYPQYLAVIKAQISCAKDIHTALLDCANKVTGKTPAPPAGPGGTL
inactive: duvelisib -0.025 | [2] 0.171

MAPK11 (UniProt Q15759)
Chain of UniProt Q15759 (Q15759 whole entry, looked up): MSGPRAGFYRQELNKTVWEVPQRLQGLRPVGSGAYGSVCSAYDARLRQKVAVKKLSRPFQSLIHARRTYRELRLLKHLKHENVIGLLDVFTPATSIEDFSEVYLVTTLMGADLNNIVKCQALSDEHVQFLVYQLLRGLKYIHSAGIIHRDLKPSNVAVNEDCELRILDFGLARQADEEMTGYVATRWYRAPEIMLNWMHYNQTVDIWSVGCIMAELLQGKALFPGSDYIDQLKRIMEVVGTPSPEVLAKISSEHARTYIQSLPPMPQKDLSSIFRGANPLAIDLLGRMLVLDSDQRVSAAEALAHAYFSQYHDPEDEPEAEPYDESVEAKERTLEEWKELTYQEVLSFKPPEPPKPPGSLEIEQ
inactive: crizotinib -0.115 | gandotinib -0.083 | tozasertib 0.268 | ispinesib -0.334
